# Sampled rows, rich in hits. Any-hit rate of the full collection: about 3.2%.
# ALOX12 inhib – qHTS Assay for Inhibitors of 12-hLO (12-human lipoxygenase) | Polyunsaturated fatty acid lipoxygenase ALOX12 (Homo sapiens), P18054 | 150,000 compounds, 0.12% hits | Potency, µM (doses to about 57.1 µM), inactives show top-dose activity change, negative = inhibition, actives largely listed as inhibitors | purified 12-hLO, xylenol orange hydroperoxide absorbance | AID 1452, 2008; also: potency is read from the fitted curve at half-maximal effect; nearly all actives have a fitted effect of over 55% in size
#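 Xylenol orange chromogenic assay: hydroperoxide from 12hLO oxidises Fe(II), giving red-shifted Fe(III)-XO absorbance. Conditions: 150 nM enzyme, 40 uM arachidonic acid, 25 mM Hepes pH 7.0, 0.01% Triton X-100, 30 min, room temperature.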
# 15-hLO-2 inh – qHTS Assay for Inhibitors of 15-hLO-2 (15-human lipoxygenase 2). purified 15hLO-2, xylenol orange hydroperoxide absorbance. 110,000 compounds, 0.56% hits. Potency, µM (series often up to 57.1 µM), without a hit: at the top dose activity change, negative = inhibition, most hits filed as inhibitors. Polyunsaturated fatty acid lipoxygenase ALOX15B (Homo sapiens), O15296; also: potency is read from the fitted curve at half-maximal effect; nearly all actives have a fitted effect of over 60% in size
# Target sequence (O15296 whole entry, looked up): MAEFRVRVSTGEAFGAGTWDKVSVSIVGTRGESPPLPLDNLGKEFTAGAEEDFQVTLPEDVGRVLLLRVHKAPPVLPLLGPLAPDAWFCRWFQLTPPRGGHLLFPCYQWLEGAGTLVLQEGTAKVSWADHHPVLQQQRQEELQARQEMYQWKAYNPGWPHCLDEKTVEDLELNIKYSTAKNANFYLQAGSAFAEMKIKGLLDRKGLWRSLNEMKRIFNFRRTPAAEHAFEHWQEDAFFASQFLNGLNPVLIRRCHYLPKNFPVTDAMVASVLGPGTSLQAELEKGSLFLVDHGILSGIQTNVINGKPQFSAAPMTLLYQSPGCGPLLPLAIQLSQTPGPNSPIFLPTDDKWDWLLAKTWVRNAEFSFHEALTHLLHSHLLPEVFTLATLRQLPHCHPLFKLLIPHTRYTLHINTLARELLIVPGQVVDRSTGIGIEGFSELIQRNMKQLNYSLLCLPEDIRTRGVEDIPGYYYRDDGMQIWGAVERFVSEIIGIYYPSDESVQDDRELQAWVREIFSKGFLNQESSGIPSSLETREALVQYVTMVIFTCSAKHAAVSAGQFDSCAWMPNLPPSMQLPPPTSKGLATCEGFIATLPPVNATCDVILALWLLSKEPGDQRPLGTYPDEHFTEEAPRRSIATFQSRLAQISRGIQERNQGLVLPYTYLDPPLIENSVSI
#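 Purified human 15hLO-2 (50 nM final) preincubated with compounds 15 min at room temperature in 25 mM Hepes pH 7.5, 0.01% Triton X-100, then 45 uM arachidonic acid added for 90 min; hydroperoxide detected via ferrous/xylenol orange, 573/405 nm absorbance ratio.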
# PNC inhibitor – High Content Assay for Compounds that inhibit the Assembly of the Perinucleolar Compartment; AID 2417, 2010; PC3M PTB-GFP, PNC prevalence imaging, 16 h; active compounds read low; activity change (PNC), negative = inhibition, % at 10 µM; 140,000 compounds, 3.1% hits;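 active = readout at or below -70, meaning at least 70% loss of cells showing the perinucleolar compartment, a nuclear body marking cancer cells; inconclusive = readout between -30 and a set limit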;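 also: plate controls were DMSO wells for no effect and camptothecin positive control wells for full effect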
#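 PC3M cells stably expressing PTB-GFP, 750–1000 cells/well, treated 16 h at 37 °C with compound (23 nl of library stock), in duplicate. After paraformaldehyde fixation and Hoechst stain, imaged at 20x; PNC prevalence scored by image analysis.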
# Numbers without * were called inactive; ? = inconclusive; . = no result given; [ ] = another dose, or the depositor's remark. Unless noted, calls follow the shape of the dose curve; as a rule, active = well fitted curve in the direction sought with a large enough effect; inconclusive = small, poorly fitted or top-dose-only effect, or another doubt; inactive = no such curve, though single readings can be large; an effect the other way counts as inactive or inconclusive. Unless noted, % is scaled to controls: 0 for no effect and ±100 for the full control effect.
SMILES,ALOX12 inhib,15-hLO-2 inh,PNC inhibitor
CCCCCCCCCCCCCC(=O)N[C@H](C)[C@@H](O)c1ccccc1,0%,.,.
CC(C)(C)n1nnnc1C(c1cccnc1)N1CCN(C2CCCCC2)CC1 (stereo unspecified),-1%,-3%,-84*
Cc1cc(C(=O)CN2CCCC(C)C2)c(C)n1-c1ccc(F)cc1 (stereo unspecified),0%,.,?
Cc1cc(S(=O)(=O)Nc2ccc(N(C)C)cc2)c(C)s1,5%,-10%,-23
COC1(C)CCC2OC2(C)CCC2C1CC2(C)C (stereo unspecified),-3%,3%,.
Nc1nc(-c2ccccc2)nc2sc3c(c12)CCCC3,-6%,.,-1
CCOC(=O)CSC1=C(C#N)C(c2ccc(C)s2)CC(=O)N1 (stereo unspecified),2%,0%,-88*
Cc1ccc(C(C)NC(=O)/C(C#N)=C\c2c(C)[nH]c3ccccc23)cc1 (stereo unspecified),?,-7%,-16
CCOC(=O)CC(=O)CSc1nc2c(sc(=S)n2-c2ccc(OCC)cc2)c(=O)[nH]1,-14%,.,-8
CC1=NN(C(=O)c2c(Br)c(C)nn2C)C(O)(C(F)(F)F)C1 (stereo unspecified),2%,.,-16
COc1ccc(OC)c(N=c2ssnc2Cl)c1,8.9µM*,25µM*,-15
CC1(OC(=O)c2cnc3ccccc3n2)C(=O)C=C2C=C3CCCN3C=C2C1=O (stereo unspecified),1%[11.4 µM],.,.
COc1ccccc1NC(=O)CN1CCN(CC(=O)Nc2ccc(OCc3ccccc3)cc2)CC1,1%,23%,49
Cc1cc(C)cc(N(CC(=O)NCC2CCCO2)C(=O)CCC(=O)Nc2cc(C)on2)c1 (stereo unspecified),-1%,-8%,-82*
CC(=O)O[C@@H]1C[C@]2(C)[C@H](C[C@@H](O)[C@H]3[C@@]4(C)CC[C@@H](O)[C@@H](C)[C@@H]4CC[C@@]32C)/C1=C(\CCC=C(C)C)C(=O)O,-4%,-13%,.
O=C(c1cnccn1)N1CCC2(CC1)CN(c1ccncc1)C2,6%,-2%,.
O=C1c2ccccc2-c2onc3ccc(NCc4ccco4)c1c23,-11%,-15%,-16
COc1cccc(-n2c(SC3CCOC3=O)nc3ccccc3c2=O)c1 (stereo unspecified),0%,.,-100*
Cc1ccc(S(=O)(=O)N2CCCN(S(=O)(=O)c3ccc4ccccc4c3)CC2)cc1,6%,.,-100*
COc1ccccc1NC(=O)COC(=O)c1ccccc1OCC(=O)Nc1ccc(SC(F)F)cc1,-1%,.,15
CC1CCN(c2oc(-c3cccc4ccccc34)nc2C#N)CC1,-5%,.,-100*
O=C(CSc1oc(-c2ccco2)nc1S(=O)(=O)c1ccc(F)cc1)NCC1CCCO1 (stereo unspecified),1%,.,-119*
COc1cccc(C(=O)COC(=O)c2ccc(NC(C)=O)cc2)c1,0%,.,-13
COCCN(C(=O)Cn1nnc2ccccc21)C(C(=O)NC1CCCC1)c1ccc(OC)cc1OC (stereo unspecified),2%,.,-88*
CCOC(=O)c1sc(=S)n(-c2ccccc2)c1N,14%,.,-20
SMILES,ALOX12 inhib,15-hLO-2 inh,PNC inhibitor
C[C@](N)(COP(=O)(O)O)C(=O)O,-2%,9%,.
Cc1[nH]c(=O)c(C#N)c2c1CSC(C)(C)C2,-2%,-2%,-100*
O=C(O)/C=C\C(=O)Nc1ccccn1,-3%[11.4 µM],-6%[11.4 µM],.
Cc1cc(NC(=O)C2CCCCC2)ccc1NC(=O)c1ccccc1Cl,2%,.,29
Cc1noc(C)c1-c1cc(NC2CC2)ncn1,-7%,3%,.
COc1ccccc1CNc1ccc(N2CCCCC2)cc1,-8%,-13%[2.29 µM],?
O=C(NCCc1ccccc1)c1cccnc1,5%,6%,-3
COc1ccc(CC(=O)NCc2nnc(SCCOc3ccccc3)n2C)cc1,4%,2%,?
O=C(NCc1ccc2c(c1)OCO2)c1ccc(CS(=O)(=O)c2cccc(C(F)(F)F)c2)o1,-13%,-5%,-23
CCOC(=O)C1=C(Cn2cnc3ccccc32)NC(=O)NC1c1cc(C)ccc1C (stereo unspecified),-4%,10%,-28
N#CCCn1c(=O)c(-c2ccc(F)cc2)nc2cnc(Oc3cccc(Cl)c3)nc21,6%,-1%,.
CC#CCN1c2ccccc2[C@]23C[C@@H](C(=O)OC)N(C(=O)c4cccs4)C2=NC(C(=O)OC)=C(C(=O)OC)[C@H]13,3%[11.4 µM],.,.
Cc1cc(C(=O)NCc2ccccc2Br)no1,5%,-2%,2
Cc1ccc(OCC(=O)c2cc(C)n(C)c2C)c([N+](=O)[O-])n1,-3%,.,-121*
CC(=O)OC1CC(OC(C)=O)[C@]2(C)C(CC(OC(C)=O)[C@@]3(C)C4=CC(=O)OC(c5ccoc5)[C@]4(C)CCC32)C1(C)C (stereo partly specified),-1%,-3%,.
O=[N+]([O-])c1ccccc1C1Nc2cccc3cccc(c23)N1,-3%,?,?
S=C(N/N=C/c1ccccc1)N1CCOCC1,-6%,.,42
CCCc1cc(=O)n2[nH]c(-c3ccc(Br)cc3)cc2n1,6%,.,-100*
Clc1ccccc1-c1nc(-n2ccnc2)c2ccccc2n1,.,23%,.
CCCn1c(SCC(=O)Nc2nc3ccccc3s2)nc2c1c(=O)n(C)c(=O)n2C,4%,1%,-111*
COc1ccccc1N(CC(=O)NCc1ccccc1)C(=O)CCC(=O)Nc1ccccn1,2%,.,-100*
COc1ccc2nc(Nc3nc(CSc4nc5ccccc5[nH]4)cc(=O)[nH]3)nc(C)c2c1,-4%,.,3
N[C@H](C(=O)O)C1[C@H](C(=O)O)[C@H]1C(=O)O (stereo partly specified),-5%,17%,.
COc1ccccc1NC(=O)c1ccc(NS(=O)(=O)c2ccc(F)c(F)c2F)cc1,-5%,.,-121*
Cc1cc(-c2ccc(N=Nc3cc(S(=O)(=O)O)c4ccccc4c3N)c(C)c2)ccc1N=Nc1cc(S(=O)(=O)O)c2ccccc2c1N,?,3.2µM*,.
SMILES,ALOX12 inhib,15-hLO-2 inh,PNC inhibitor
CCCC(c1nnnn1C1CCCC1)N1CCN(c2ccccc2F)CC1 (stereo unspecified),-8%,0%,22
CCOc1ccc(C(=O)CCN2CCCCCC2)cc1,-6%,-25%,19
CCOC(=O)N1C2C=C(C)[C@@H]2[C@@H]2CC(=O)N21 (stereo partly specified),0%,.,?
N#Cc1cccc(NC(=O)N2CC[C@@]3(CCCNC3)C2)c1,-3%,12%,.
CCN(CC)c1ccc(/C=N/Nc2nc3ccccc3[nH]2)c(O)c1,-28%,3%,?
CC(C)(CNC(=O)c1sc2cc(F)ccc2c1Cl)N1CCOCC1,-2%,.,-92*
Cc1cc(C(=O)N/N=C/c2ccco2)c2ccccc2n1,-1%,.,22
Cc1c(CN(C)C(=O)c2sc3cc(Cl)ccc3c2Cl)cnn1C,-3%,12%,27
NS(=O)(=O)c1cccc(NC(=O)CN2CCN(Cc3ccc4c(c3)OCO4)CC2)c1,0%,.,55
C=CCn1c(-c2ccccc2)c[nH]c1=S,-4%,?,-117*
CC(C)C1CCC(C(=O)NC(Cc2ccccc2)C(=O)O)CC1 (stereo unspecified),2%,-12%,.
CC1=CC(C)(C(Cl)Cl)C(C)=CC1=O (stereo unspecified),-7%,.,-100*
Cc1ccc(-c2nc3cc(Cl)ccc3o2)cc1,-5%,-1%,?
